Experiment [1] can be described thus: Cell Viability - BJ (AID 421; calls by dose curve;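 further: potency means the concentration at half of the fitted maximal effect; cells exposed to compound for 40 hours at 37 °C before readout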). Conditions: BJ fibroblast viability, qHTS. In a few lines: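 Quantitative HTS: ATP depletion in BJ cells after 40 hr compound exposure in complete culture medium, detected with CellTiter-Glo; AC50 from standard Hill fits.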
The nature of experiment [2]: Cell Viability - Jurkat (AID 426;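 active means dose-dependent loss of cell ATP signal giving a full or clear fitted curve, ranked by lower potency value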;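 further: potency means the concentration at half of the fitted maximal effect; cells exposed to compound for 40 hours at 37 °C before ATP read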). Conditions: qHTS. In a few lines: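 Luminescent ATP read-out (CellTiter-Glo, 20 min at room temperature) after 40 hr compound exposure at 37 °C of Jurkat E6-1 cells, 5000/well. Decreased ATP taken as cytotoxicity; AC50 from standard Hill equation.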
A short description of experiment [3]: Cell Viability - MRC5 (AID 434; calls by dose curve;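 further: potency means the concentration at half of the fitted maximal effect; potency reflects cytotoxicity seen as loss of intracellular ATP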). The following applies: MRC5 lung fibroblast viability, qHTS. In a few lines: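 ATP luminescence read-out (CellTiter-Glo, 20 min RT) after 40 hr, 37 °C compound exposure of 1500 MRC5 cells/well. Data normalized to DMSO (basal) and 100 uM tamoxifen (100% inhibition); AC50 from standard Hill equation.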
A short description of experiment [4]: Cell Viability - SK-N-SH (AID 435; calls by dose curve; further: potency means the concentration at half of the fitted maximal effect). Conditions: SK-N-SH neuroblastoma cell viability qHTS. The procedure, abridged: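 SK-N-SH human neuroblastoma cells (1500/well) were exposed to compounds in complete medium for 40 h at 37 °C, and intracellular ATP was then measured by CellTiter-Glo luminescence. AC50 was taken from Hill fits, normalized to DMSO and 100 uM tamoxifen.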
For orientation: qHTS replaces the single test concentration by a dilution series.

The nature of experiment [5]: Cell Viability - N2a (AID 540; active means well fitted curve in the direction sought with a large enough effect; an effect the other way counts as inactive or inconclusive;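 further: plate controls were DMSO alone for no effect and tamoxifen control for full effect; nearly all actives have a fitted effect of over 45% in size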). The following applies: N2a mouse neuroblastoma cell viability; activity change, negative = cytotoxicity: at 92.2 µM (top of the series). The procedure, abridged:
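N2a mouse neuroblastoma, 1500 cells/well, 5 hr settle; compound 40 hr, 37 °C; CellTiter-Glo 20 min RT; luminescence; Hill-fit AC50.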

Experiment [6] in a line: Cell Viability - NIH 3T3 (AID 541; active means well fitted curve in the direction sought with a large enough effect; an effect the other way counts as inactive or inconclusive;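 further: plate controls were DMSO alone for no effect and tamoxifen positive control for full effect; nearly all actives have a fitted effect of over 25% in size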). The following applies: NIH 3T3 cell viability, qHTS; activity change, negative = cytotoxicity: at 92.2 µM (top of the series). In a few lines: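 qHTS format; 40 hr compound exposure, 37 °C; CellTiter-Glo luminescence (cellular ATP) read-out after 20 min at RT. Decrease in ATP = cytotoxicity; AC50 from standard Hill fit.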
The nature of experiment [7]: Cell Viability - H-4-II-E (AID 543; active means well fitted curve in the direction sought with a large enough effect; an effect the other way counts as inactive or inconclusive; further: on the % scale 0 is the no-effect control and ±100 the full control effect; nearly all actives have a fitted effect of over 35% in size). Conditions: H-4-II-E rat hepatoma viability; series mostly up to 92.2 µM. In a few lines: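 qHTS, rat hepatoma H-4-II-E, 1500 cells/well; 40 hr compound exposure, 37 °C; CellTiter-Glo ATP luminescence after 20 min RT; AC50 by standard Hill fit.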
Experiment [8] in a line: Cell Viability - SH-SY5Y (AID 544; active means well fitted curve in the direction sought with a large enough effect; an effect the other way counts as inactive or inconclusive; further: nearly all actives have a fitted effect of over 55% in size). Conditions: SH-SY5Y neuroblastoma cell viability; viability change, negative = cytotoxic: at 92.2 µM (top of the series). In a few lines: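 SH-SY5Y, 1500 cells/well, 5 hr pre-incubation 37 °C; cpd 40 hr 37 °C; CellTiter-Glo 20 min RT; luminescence (ATP) read. qHTS concentration-response, Hill fit → AC50. Tamoxifen, doxorubicin as positive controls.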

Experiment [9] is described as follows: Cell Viability - Renal Proximal Tubule (AID 545; active means well fitted curve in the direction sought with a large enough effect; an effect the other way counts as inactive or inconclusive; further: nearly all actives have a fitted effect of over 40% in size). The following applies: renal proximal tubule cells viability, primary cells of rat origin; activity change, negative = cytotoxicity: at 91.7 µM (top of the series). The procedure, abridged:
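Primary rat renal proximal tubule cells (1000/well) were treated with compounds for 40 hr at 37 °C in complete medium. Intracellular ATP was measured by CellTiter-Glo luminescence, and AC50 values came from Hill-equation fits of concentration-response data.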

Experiment [10] is described as follows: Cellular Toxicity (caspase-3) HepG2 (AID 654; active means well fitted curve in the direction sought with a large enough effect; an effect the other way counts as inactive or inconclusive;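 further: cells exposed to compound for 16 hours before reading; 0% = DMSO alone and 100% = caspase signal from 100 µM tamoxifen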). The following applies: HepG2 caspase-3 activation, luminescence; series mostly up to 92.2 µM. In a few lines: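 Luminescent Caspase-Glo 3/7 readout after 16 hr compound exposure of human hepatocellular carcinoma HepG2 cells at 37 °C; qHTS concentration-response, normalized DMSO = 0%, 100 uM tamoxifen = 100%; AC50 by standard Hill equation.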

A short description of experiment [11]: Cellular Toxicity (caspase-3) N2a (AID 665; active means well fitted curve in the direction sought with a large enough effect; an effect the other way counts as inactive or inconclusive;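 further: compound exposure lasted 16 h at 37 °C before readout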). Conditions: N2a cells, luminescence; Potency: caspase-3 activation; series mostly up to 92.2 µM. In a few lines: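 Luminescent Caspase-Glo 3/7 readout in N2a mouse neuroblastoma cells after 16 h compound exposure at 37 °C. Signal scaled to DMSO (basal) and 10 uM staurosporine (100%). Concentration-response fitted with Hill equation for AC50.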

Experiment [12] in a line: Cellular Toxicity (caspase-3) NIH 3T3 (AID 666; active means well fitted curve in the direction sought with a large enough effect; an effect the other way counts as inactive or inconclusive;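 further: 0% = DMSO basal and 100% = 100 µM tamoxifen stimulation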). Conditions: NIH 3T3 caspase-3 activation, apoptosis/toxicity; series mostly up to 92.2 µM. The procedure, abridged:
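NIH 3T3, 1000 cells/well, 5 hr settle then 16 hr compound at 37°C; Caspase-Glo 3/7, 20 min RT, luminescence. DMSO = basal, 100 uM tamoxifen = 100%. Hill-equation AC50, qHTS.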

A short description of experiment [13]: Cellular Toxicity (caspase-3) Renal Proximal Tubule (AID 667; active means well fitted curve in the direction sought with a large enough effect; an effect the other way counts as inactive or inconclusive;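 further: cells exposed to compound for 16 hours at 37 °C before detection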). Conditions: renal proximal tubule cells, primary cells freshly taken from rat, solvent-only wells 0%, staurosporine 100%; series mostly up to 91.7 µM. The procedure, abridged: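 Primary rat proximal tubule cells, 1000/well, 5 h plating at 37 °C, then compound 16 h at 37 °C. Caspase-Glo 3/7 reagent, 1 h RT, luminescence. Normalized to DMSO (basal) and 10 uM staurosporine (100%); Hill-fit AC50.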

The nature of experiment [14]: qHTS assay for small molecule disruptors of the mitochondrial membrane potential - 1 hr assay (AID 651754; calls by dose curve; further: on the % scale 0 is the no-effect control and ±100 the full control effect; nearly all actives have a fitted effect of over 35% in size). The following applies: series mostly up to 92.2 µM. In a few lines:
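Read-out: dye fluorescence at 490 nm ex/535 nm em (monomers) and 540 nm ex/590 nm em (aggregates) in HepG2 cells. Compound exposure 1 hr at 37C, followed by 30 min dye loading.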

Experiment [15] has as its target Peroxisome proliferator-activated receptor alpha (Homo sapiens) (UniProt Q07869). Kind of experiment: qHTS assay for small molecule agonists of the peroxisome proliferator-activated receptor alpha (PPARalpha) signaling pathway (AID 651778; active means well fitted curve in the direction sought with a large enough effect; an effect the other way counts as inactive or inconclusive; further: % of control where 0% means no effect). The following applies: PathHunter PPARalpha complementation, chemiluminescence, 6 h; max response: active compounds read high. In a few lines:
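Enzyme-fragment complementation assay in which ligand-bound PPARalpha translocates and forms an active enzyme that generates chemiluminescence. Cells were plated overnight, exposed to compound for 6 hr at 37 C, and then given detection reagent for 60 min at room temperature.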

Experiment [16] is described as follows: qHTS assay for small molecule agonists of the antioxidant response element (ARE) signaling pathway measured by Nrf2-dependant transcriptional activity - cell viability counter screen (AID 720653; active means well fitted curve in the direction sought with a large enough effect in the repeat runs; an effect the other way counts as inactive or inconclusive; further: on the % scale 0 is the no-effect control and ±100 the full control effect). The following applies: ARE-bla HepG2 viability, CellTiter-Glo ATP luminescence, 16 h; max response: active compounds read low. In a few lines: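 ARE-bla HepG2 cells treated with compounds for 16 h at 37C; this counter screen measures viability as intracellular ATP by CellTiter-Glo luminescence after 30 min at room temperature.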

Experiment [17] can be described thus: qHTS assay for cell viability of the p53RE-bla HCT-116 cell line (AID 743292; active means well fitted curve in the direction sought with a large enough effect; an effect the other way counts as inactive or inconclusive; further: on the % scale 0 is the no-effect control and ±100 the full control effect; nearly all actives have a fitted effect of over 55% in size). The following applies: p53RE-bla HCT-116 viability, ATP luminescence, 16 h; series mostly up to 95 µM. In a few lines: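 CellSensor p53RE-bla HCT-116 cells (4,000/well) pre-incubated 5 h at 37 C, then exposed to compounds in DMSO for 16 h at 37 C. Viability read as ATP content by CellTiter-Glo luminescence after 30 min at room temperature.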

Experiment [18] in a line: NFAT Signaling Pathway (AID 444).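 Further: carbachol stimulus at about its EC50 of 1 µM final; on the % scale 0 is the no-effect control and ±100 the full control effect.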 The following applies: Jurkat NFAT-bla M1, carbachol, beta-lactamase ratio, 5 h; at 17.2 µM (top of the series) unless noted. The procedure, abridged: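 Jurkat cells with NFAT-driven β-lactamase reporter and co-expressed M1 receptor, stimulated with carbachol (final 1 uM, ~EC50), compound titration, 5 h at 37 °C. CCF4 loaded 1 h at RT; 460/530 nm ratio gave %activity and AC50.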

Experiment [19] in a line: Stat Signaling Pathway (AID 446).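 Further: ME-180 cervical cancer cells given 40 pM IL-6 alongside compound; SIE-controlled beta-lactamase reporter measured as 460/530 nm FRET emission ratio; on the % scale 0 is the no-effect control and ±100 the full control effect.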 The following applies: ME-180 (cervical carcinoma) SIE beta-lactamase reporter, IL-6 stimulated, 5 h; at 17.2 µM (top of the series) unless noted. In a few lines:
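Overnight-plated ME-180 cells bearing a STAT Inducible Element beta-lactamase reporter; 5 h co-exposure to compound and 40 pM IL-6; values normalized to 300 pM IL-6 and 125 nM JAK inhibitor controls.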

The target in experiment [20] is Glucocorticoid receptor (Homo sapiens) (UniProt P04150). The experiment in a line: GR-GFP Redistribution (AID 450;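 active means compounds whose dose series gives a full or clear partial fitted curve of increased nuclear translocation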; further: potency means the concentration at half of the fitted maximal effect). Conditions: U2OS GR-GFP nuclear translocation, laser cytometry, 2 h; series mostly up to 20.6 µM.
Chain of Glucocorticoid receptor (Homo sapiens) (P04150 whole entry, looked up): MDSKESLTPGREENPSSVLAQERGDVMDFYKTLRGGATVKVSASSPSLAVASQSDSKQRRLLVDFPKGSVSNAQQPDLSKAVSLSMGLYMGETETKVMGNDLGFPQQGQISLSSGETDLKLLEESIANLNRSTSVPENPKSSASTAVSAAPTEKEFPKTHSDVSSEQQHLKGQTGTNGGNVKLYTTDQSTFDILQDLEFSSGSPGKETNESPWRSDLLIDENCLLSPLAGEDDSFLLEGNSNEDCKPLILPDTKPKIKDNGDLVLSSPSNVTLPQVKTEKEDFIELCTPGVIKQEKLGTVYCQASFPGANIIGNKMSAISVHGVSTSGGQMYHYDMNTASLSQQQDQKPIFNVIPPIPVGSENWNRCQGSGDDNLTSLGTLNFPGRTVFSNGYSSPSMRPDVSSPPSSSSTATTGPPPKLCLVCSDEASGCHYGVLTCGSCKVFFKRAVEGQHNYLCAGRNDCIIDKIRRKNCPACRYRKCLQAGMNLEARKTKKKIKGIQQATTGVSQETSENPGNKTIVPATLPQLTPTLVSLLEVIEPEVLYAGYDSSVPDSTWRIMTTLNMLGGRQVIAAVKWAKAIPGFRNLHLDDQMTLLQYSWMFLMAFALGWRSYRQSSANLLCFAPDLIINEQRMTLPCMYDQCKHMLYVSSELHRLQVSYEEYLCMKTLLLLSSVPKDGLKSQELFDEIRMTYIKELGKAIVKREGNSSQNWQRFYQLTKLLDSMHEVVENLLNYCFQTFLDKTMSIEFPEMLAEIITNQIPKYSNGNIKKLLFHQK

Where “and” joins values, the source holds several entries; their conditions need not be identical. Identical values can stand only once. Values without a mark were called inactive. Inconclusive results are not listed. Calls of active or inactive are those of the source. Unless noted, the call rests on the fitted dose curve; in most records, active means well fitted curve in either direction with a large enough effect (not every such curve was filed as active); inconclusive means small, poorly fitted or top-dose-only effect, or another doubt; inactive means flat fitted curve, though single readings scatter.

Chain of Peroxisome proliferator-activated receptor alpha (Homo sapiens) (Q07869 whole entry, looked up, the tested form may be a part): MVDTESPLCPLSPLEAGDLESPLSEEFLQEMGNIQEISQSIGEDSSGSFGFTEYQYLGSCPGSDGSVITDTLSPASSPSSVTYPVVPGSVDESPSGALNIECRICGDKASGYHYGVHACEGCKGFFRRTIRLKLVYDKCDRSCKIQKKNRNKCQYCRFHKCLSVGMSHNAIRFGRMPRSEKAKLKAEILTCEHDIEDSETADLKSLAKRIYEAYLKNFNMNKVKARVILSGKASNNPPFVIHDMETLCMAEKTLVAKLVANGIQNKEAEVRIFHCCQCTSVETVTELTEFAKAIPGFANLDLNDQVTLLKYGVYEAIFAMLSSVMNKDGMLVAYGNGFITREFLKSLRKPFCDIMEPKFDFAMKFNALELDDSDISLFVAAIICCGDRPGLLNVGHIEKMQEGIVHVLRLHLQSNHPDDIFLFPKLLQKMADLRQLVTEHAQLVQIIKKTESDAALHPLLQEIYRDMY

For the compound `O=C=Nc1ccc(Cc2ccc(N=C=O)cc2)cc1`, the Potency in experiment [1], in [2], in experiment [3] and in experiment [4] was above 92 µM each time. Further, the Potency result in [5], in experiment [6], in experiment [7], in experiment [8], in experiment [9] and in experiment [10] was “inactive” throughout. Further, the Potency result in experiment [11], in experiment [12], in experiment [14] and in experiment [17] was “inactive” in each case. Moreover, in experiment [13], the outcome was inactive. Besides, the max response in experiment [15] is -0.535% and -0.74%; in experiment [16], -1.3% and -0.206%.
For the compound `Cn1c2ccccc2c2nn(-c3ccccc3)c(=O)cc21`, the activity change, negative = inhibition in [18] was 2.73%. For the same compound, the activity, negative = inhibition in experiment [19] is 6.09%. For the same compound, the Potency in experiment [20] was above 20.6 µM.
In the case of `Cc1nc2sc3c(NCc4ccco4)ncnc3c2c2c1COC(C)(C)C2`, in experiment [18], the activity change, negative = inhibition was -8.41%. In experiment [19], the activity, negative = inhibition was -18.1%. The Potency in experiment [20] is above 20.6 µM.
Taken in the same sequence, the figures for `CCOC(=O)C1=C(C)N=C2SC(C)C(=O)N2C1c1ccc(C(=O)OC)cc1` (centres undefined) were -15.8%, -8.28% and above 20.6 µM.
Consider `CCCOc1ccc(N2C(=O)C3ON(c4ccccc4)C(c4ccc(O)c(OC)c4)C3C2=O)cc1` (centres undefined), for which the activity change, negative = inhibition in [18] is 10.7%. Further, the activity, negative = inhibition in experiment [19] is -20%. In addition, the Potency in [20] was above 20.6 µM.
The matching figures for `COc1cccc(N2CCN(c3ncnc4c3[nH]c3ccccc34)CC2C)c1` (centres undefined): -139% (active), -104% (active) and above 20.6 µM.
For `CCC1(C)Cc2c(C#N)c(N)sc(=S)c2CO1` (centres undefined), the activity change, negative = inhibition in experiment [18] is -12.1%. The activity, negative = inhibition in [19] was -10.3%. In addition, in experiment [20], the Potency was above 20.6 µM.
Taken in the same sequence, the figures for `CCOc1ccc(CC2CC(=O)NC2=O)cc1` (centres undefined) were -5.51%, -1.04% and above 20.6 µM.
The matching figures for `Cc1ccc(-n2ncc3c(NCc4ccc5c(c4)OCO5)ncnc32)c(C)c1`: 8.44%, -19.8% and above 20.6 µM.
Regarding `[N-]=[N+]=CC(=O)c1ccnc(C(=O)C=[N+]=[N-])c1`, in experiment [18], the activity change, negative = inhibition was -17.4%. The activity, negative = inhibition in experiment [19] was -1.87%. Moreover, the Potency in experiment [20] was above 20.6 µM.
For `COc1ccccc1Nc1ncc(-c2cccs2)s1`, the activity change, negative = inhibition in experiment [18] was 11.7%. In [19], the activity, negative = inhibition was -4.45%. Also, the Potency in [20] is above 20.6 µM.
As to `CN1CCc2c(C#N)c(N3CCCCC3)nc(NCc3ccccc3)c2C1`, the activity change, negative = inhibition in experiment [18] was -7.69%. In addition, the activity, negative = inhibition in [19] is -16.2%. Also, the Potency in experiment [20] was above 20.6 µM.
The matching figures for `Nc1nnc(Cc2ccc(Cl)c(Cl)c2)s1`: 2.08%, 4.97% and above 20.6 µM.
The matching figures for `COc1ccc(-c2nn3c(C4CCCCC4)nnc3s2)cc1OC`: -3.44%, 16.5% and above 20.6 µM.
The matching figures for `N#CC(C(=O)Nc1ccc(Cl)c(Cl)c1)=C1Nc2ccccc2N1`: -3.6%, -4.82% and above 20.6 µM.

The values above are taken from PubChem BioAssay (NCATS).
